# Screens as filed in PubChem BioAssay.
# Sm TGR inh – blocks Schistosoma mansoni thioredoxin glutathione reductase; Q962Y6; purified TGR, DTNB reduction, TNB absorbance 405 nm; Potency, µM (top dose mostly 114 µM), without a hit: top-dose activity change, negative = inhibition, usual class: inhibitors; actives 3% (n = 360,000); AID 485364; further: nearly all actives have a fitted effect of over 60% in size
#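 First, TGR (20 nM dispensed) and NADPH were mixed with compound. Second, a 15 min room-temperature incubation followed. Third, further NADPH and then DTNB were added to start the reaction. Finally, TNB absorbance was monitored kinetically.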
# AmpC inh detg – inhibitors of E. coli AmpC beta-lactamase with detergent; P00811; AmpC hydrolysis of nitrocefin, absorbance 480 nm, 0.01% Triton; Potency, µM (titrated, usually from 114 µM), for inactives: at the top dose activity change, negative = inhibition, usual class: inhibitors; actives 0.041% (n = 370,000); AID 485294;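 further: 0% = no-compound wells and -100% = no-enzyme wells; nearly all actives have a fitted effect of over 25% in size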
# Target sequence (P00811 whole entry, looked up): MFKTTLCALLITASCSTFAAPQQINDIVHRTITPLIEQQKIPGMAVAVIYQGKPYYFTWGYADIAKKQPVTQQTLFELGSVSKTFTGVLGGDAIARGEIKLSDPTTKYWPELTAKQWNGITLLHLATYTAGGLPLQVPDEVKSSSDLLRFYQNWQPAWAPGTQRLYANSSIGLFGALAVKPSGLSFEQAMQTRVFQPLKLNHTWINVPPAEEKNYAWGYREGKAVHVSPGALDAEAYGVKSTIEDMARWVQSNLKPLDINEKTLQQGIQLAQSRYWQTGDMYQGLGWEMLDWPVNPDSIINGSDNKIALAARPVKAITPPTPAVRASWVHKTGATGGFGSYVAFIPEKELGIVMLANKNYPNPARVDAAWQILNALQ
#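 AmpC (5.3 nM in the dispensed reagent) in 20 mM phosphate pH 7.0 with 0.01% (detergent screen) or 0.0001% Triton X-100 was preincubated with compounds for 15 min at room temperature. Nitrocefin was then added from an 800 uM solution, and hydrolysis was followed at 480 nm.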
# AmpC inh no detg – blocks E. coli AmpC beta-lactamase in detergent-free assay. P00811. AmpC nitrocefin hydrolysis, absorbance 480 nm, 0.0001% Triton. Potency, µM (series often up to 57.1 µM), for the others: top-dose activity change, negative = inhibition, hits mostly inhibitors. actives 0.52% (n = 330,000). AID 485341;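 further: plate controls were no compound for no effect and no enzyme for full effect; nearly all actives have a fitted effect of over 20% in size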
#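 20 mM phosphate pH 7.0 + 0.01% (detergent screen) or 0.0001% Triton X-100; 5.3 nM AmpC reagent; cpd preinc 15 min RT; nitrocefin (800 uM stock) to start; A480 q20 s × 4 min; Activity was normalised to no-enzyme and no-compound control wells.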
# * = called active by the depositor; ? = inconclusive; . = no result given. An excerpt weighted towards active compounds, which were near 3.3% of everything screened. The call rests on the fitted dose curve; in most records, active means well fitted curve in the direction sought with a large enough effect; inconclusive means small, poorly fitted or top-dose-only effect, or another doubt; inactive means no such curve, though single readings can be large; an effect the other way counts as inactive or inconclusive. Unless noted, on the % scale 0 is the no-effect control and ±100 the full control effect; potency means the concentration at half of the fitted maximal effect.
SMILES,Sm TGR inh,AmpC inh detg,AmpC inh no detg
O=C(/C=C/c1ccco1)Nc1ccc(CN2CCOCC2)cc1,20µM*,-3%,-18%
CCOc1ccccc1NC(=O)C(CC(C)C)NS(=O)(=O)c1ccc2c(c1)CCN2C(C)=O (stereo not drawn),0%,-4%,.
CCN(CC)c1ccc(-c2nc(-c3ccco3)no2)cc1[N+](=O)[O-],-9%,-5%,.
O=C1OC(c2ccc(F)cc2)=C/C1=C\c1ccc(O)cc1,13µM*,0%,-37%
CCOC(=O)CC1Sc2ccccc2NC1=O (stereo not drawn),-16%,?,-3%
CCOc1ccc(CCNC(=O)c2ccc3c(c2)NC(=O)C2CCCN32)cc1OCC (stereo not drawn),50µM*,-10%,-15%
Cc1ccc(/C=C/C(=O)NCCCN2CCN(CCCNC(=O)/C=C/c3ccc(C)o3)CC2)o1,-12%,-8%,29%
CCOc1ccc(NC(=O)C2CCCN(S(=O)(=O)c3cccc4nonc34)C2)cc1 (stereo not drawn),-11%,0%,.
COc1ccccc1CNC(=O)C1CCN(C2=NS(=O)(=O)C(c3ccc(C)c(C)c3)=C2C)CC1,1%,1%,.
CCOC(=O)Cc1csc(NC(=O)/C=C/c2ccc(Cl)cc2)n1,5%,-1%,-14%
CN(C=C1C(=O)CC(C)(C)CC1=O)CCN1CCNCC1,22µM*,0%,-12%
COc1ccccc1C(=O)Nc1ccc2c(c1)nc1n2CCN(C2CCCCC2)C1,25µM*,-12%,66%
COc1cc2nc(NCCc3cccc(C)c3)n3nc(-c4ccccc4)nc3c2cc1OC,5%,15%,.
CCCCn1c(=O)n(-c2cc(OC)ccc2OC)c(=O)c2c3c(sc21)CN(C(C)=O)CC3,0%,4%,.
C=CCS(=O)(=O)c1nc2ccccc2s1,14µM*,2%,-2%
CNc1cc(Cl)c2nonc2c1[N+](=O)[O-],0.45µM*,-5%,-23%
Cc1cc(F)ccc1N1CCC(N2CCN(CCC(C)C)C(CCO)C2)CC1 (stereo not drawn),2%,0%,57%
CCOC(=O)/C=C/C(=O)Nc1ccc(S(=O)(=O)Nc2cc(C)on2)cc1,11µM*,2%,-17%
COc1ccc(C2C=C(c3ccccc3)Nc3nc(NC(=O)/C=C/c4ccccc4OC)nn32)cc1 (stereo not drawn),-12%,1%,.
Cc1ccc(S(=O)(=O)N2CCSC2C(=O)O)cc1 (stereo not drawn),1%,?,-15%
CC(=O)Nc1nc2n(n1)C(c1ccc(F)cc1)C=C(c1ccccc1)N2 (stereo not drawn),3.2µM*,2%,-7%
COc1cc(C2CC(=O)Nc3cc4c(cc32)OCCO4)cc(OC)c1O (stereo not drawn),2%,2%,.
Cc1ccc(NC(=O)CSCC(=O)Nc2ncc3c(n2)CC(c2ccco2)CC3=O)cc1 (stereo not drawn),50µM*,2%,-33%
CC(C)C(=O)NC(c1cccc([N+](=O)[O-])c1)c1ccc2cccnc2c1O (stereo not drawn),-28%,?,-27%
Cc1ccc(CN2CCc3nc(N4CCN(c5ccccc5F)CC4)ncc3C2)s1,-4%,-11%,.
SMILES,Sm TGR inh,AmpC inh detg,AmpC inh no detg
CCc1ccc(NC(=O)CC2C(=O)OCCN2CC)cc1 (stereo not drawn),14µM*,-3%,.
COc1ccc(CNC(=O)Cn2ncc3c4ccccc4n(Cc4cccc(Cl)c4)c3c2=O)cc1,0%,6%,.
COc1ccccc1/C=C/C=N/NC(=O)c1ccccn1,-7%,-2%,-10%
Cc1ccc(OCC(=O)NCC2(N3CCN(C)CC3)CCCCC2)cc1,1%,16%,.
O=C(/C=C/c1cccs1)c1cc(Cl)ccc1O,-23%,1%,-31%
O=C(NCC(c1cccs1)S(=O)(=O)c1cccs1)c1ccccc1F (stereo not drawn),?,-6%,.
CCc1ccc(-c2nc(CS(=O)CC(=O)NCCc3ccc(C)cc3)c(C)o2)cc1 (stereo not drawn),22µM*,5%,.
CCCCC(CC)CNC(=O)CCCCCn1c(=O)[nH]c2ccsc2c1=O (stereo not drawn),2%,-3%,.
C=C1CCN(C(C)C(=O)OC)S(=O)(=O)c2ccccc21 (stereo not drawn),-5%,-4%,-15%
CCOc1ccccc1C1C2C(=O)N(c3ccccc3)C(=O)C2ON1c1ccccc1 (stereo not drawn),-26%,-9%,-7%
O=C1CC(NC23CC4CC(CC(C4)C2)C3)C(=O)N1c1ccc2c(c1)OCO2 (stereo not drawn),45µM*,-10%,-12%
CCc1ccc(-n2c(O)c(C=NCCN(CC)CC)c(=O)[nH]c2=O)cc1,22µM*,-3%,-15%
Cc1ccc(NC(=O)CN2C=NS(=O)(=O)c3ccccc32)c(C)c1,2%,0%,.
Cc1ccc(NC(=O)CCCN2C(=O)/C(=C/C=C/c3ccccc3)SC2=S)cc1,-6%,-1%,-41%
C/C(=N\NS(=O)(=O)c1ccc([N+](=O)[O-])cc1)c1c[nH]c2ccccc12,-35%,?,-26%
O=C(/C=C/c1c(Cl)cccc1Cl)N1CCN(c2ncccn2)CC1,-7%,-11%,8%
